Results on 43 molecules are retold here after ChEMBL document CHEMBL4888484, “Replenishing the malaria drug discovery pipeline: Screening and hit evaluation of the MMV Hit Generation Library 1 (HGL1) against asexual blood stage Plasmodium falciparum ,using a nano luciferase reporter read-out” (2022).

Screen size: about 150,000 compounds; about 540 (0.36%) showed an effect of 50% or more. Many of the other results were omitted from the sample, so strong results are more common in it than they were.

The test system of the assay is Plasmodium falciparum. Kind of assay: Primary screen in NF54 nanoGlo assay, in single point, at 2uM, 72h; a lower Z score goes with more inhibition. As to conditions: timepoint 72 hour. In kind it is functional, Erythrocyte.
Regarding `CCOC(=O)N1CC[C@H](NC2(c3cc(F)ccc3F)CC2)C1`, the “% Inhibition” value came to -9% and the Z score was 1.36.

`COc1cc(Cl)c(CNC(C)(C)CO)cc1OC`: the “% Inhibition” value was found to be 4% and the Z score was -0.67.

Turning to `CCOc1ccc(C2c3[nH]c4ccccc4c3C[C@H]3C(=O)N(C4CCN(Cc5ccccc5)CC4)CC(=O)N23)cc1OC` (stereo partly specified), the “% Inhibition” value was 79% and the Z score is recorded as -7.03.

For `CN(Cc1cccnc1)C(=O)c1csc(NC(=O)c2ccc(Cl)cc2Cl)n1`, the “% Inhibition” value is recorded as -12% and the Z score is 1.69.

Take `O=C(Nc1ccc(Br)cn1)c1ccc(-c2ccc(Cl)c(Cl)c2)o1`: the “% Inhibition” value is reported as 31% and the Z score is listed as -3.51.

Turning to `Cc1nn(CCO)c(C)c1[C@@H]1NCCc2[nH]cnc21`, the “% Inhibition” value was -16% and the Z score is reported as 2.3.

Turning to `O=C(Nc1cnccc1CO)c1csc(C2CCCCC2)c1`, the “% Inhibition” value is 0% and the Z score is given as 0.04.

For the molecule `COc1cccc(-c2nc(C)c(C(=O)Nc3cccc4[nH]ccc34)s2)c1`, the “% Inhibition” value is given as -1% and the Z score was 0.1.

`COc1ccc(-c2cc(N3CC[C@H](NC(=O)c4ccc(C)cc4)C3)[nH]n2)cc1`: the “% Inhibition” value is recorded as -10% and the Z score worked out at 1.05.

With `CCn1cnnc1NC(=O)c1cc(C)sn1`, the “% Inhibition” value is on record as 1% and the Z score is recorded as -0.12.

With `COc1nc(NC2CCS(=O)(=O)CC2)ncc1F`, the “% Inhibition” value is reported as 65% and the Z score was -7.11.

For the molecule `O=C(c1cc(-c2ccco2)n[nH]1)N1CCC(N2CCC(Oc3ccccc3F)CC2)CC1`, the “% Inhibition” value is 59% and the Z score is given as -4.88.

Take `Cc1cc(CN(C)C(=O)[C@H]2CC(=O)N(c3ccccc3)C2)no1`: the “% Inhibition” value is reported as -3% and the Z score is recorded as 0.62.

Take `OC1CCN(Cc2ccc(CNc3ccc(F)cn3)cc2)CC1`: the “% Inhibition” value worked out at -6% and the Z score is listed as 0.93.

As to `CCC(=O)N(Cc1cccc(F)c1)c1ccc(CC(=O)NCCN2CCCC2)cc1`, the “% Inhibition” value is -2% and the Z score is given as 0.24.

In the case of `Cc1cc(C(=O)N[C@@H]2COC(C)(C)C2)n(C2CCOCC2)n1`, the “% Inhibition” value is listed as 3% and the Z score was found to be -0.34.

As to `CCc1nc2cc(N3CCC(C(=O)NCc4cc(F)cc(F)c4)CC3)cnc2nc1CC`, the “% Inhibition” value is listed as -5% and the Z score was 0.82.

Turning to `CCOc1ccc2nc(CN(C)[C@@H]3CCCC[C@@H]3O)ccc2c1`, the “% Inhibition” value was found to be -18% and the Z score was 1.9.

`Cc1cccc(OCC(O)CNC2C3CCCOC3C2(C)C)c1` (stereo unspecified): the “% Inhibition” value was determined as -10% and the Z score is 0.93.

Take `FC(F)(F)c1ccc(N2CCCN(Cc3nc4ccccc4o3)CC2)nc1`: the “% Inhibition” value is -8% and the Z score was 0.8.

Take `COc1cc(C)c2[nH]c3c(c(=O)c2c1)CN(CC(=O)Nc1ccc2c(c1)OCCO2)CC3`: the “% Inhibition” value came to 52% and the Z score is -1.23.

Consider `c1ccc(-c2nnc(-c3cccnc3NCc3cccs3)o2)cc1`, for which the “% Inhibition” value was -5% and the Z score was 0.8.

`CC(C)c1cc(=O)[nH]c(-n2nc(C3CC3)cc2NC(=O)c2ccccc2C(F)(F)F)n1`: the “% Inhibition” value was 18% and the Z score was determined as -3.33.

In the case of `O=C(O)c1cccc(-c2noc(C3CC3)n2)c1`, the “% Inhibition” value was 11% and the Z score worked out at -1.45.

Consider `CC(C)c1cccc(Nc2nc3ccncc3n(C(C)C)c2=O)c1`, for which the “% Inhibition” value was 91% and the Z score is -8.7.

Regarding `Cc1nc(-c2ccco2)ccc1C(=O)N[C@@H](C)c1nnnn1C`, the “% Inhibition” value is -12% and the Z score is reported as 1.8.

On to `CCOc1ccc(N2C[C@@H](C(=O)NCCc3ccco3)CC2=O)cc1`, for which the “% Inhibition” value is reported as 0% and the Z score is -0.05.

For `O=C1N[C@@H](c2cccc(OCc3ccccc3)c2)Nc2c1sc(=S)n2-c1ccccc1`, the “% Inhibition” value is recorded as -12% and the Z score was 1.31.

For the molecule `CC(c1ccccc1)N1C(=O)c2ccccc2C1c1c[nH]c2ccccc12` (stereo unspecified), the “% Inhibition” value is recorded as 43% and the Z score came out at -5.38.

As for `COc1ccc2c(c1)C1(CC1)CN(C(=O)Nc1ccnnc1C)C2`, the “% Inhibition” value turned out to be -11% and the Z score is recorded as 2.25.

`Cc1n[nH]c(=O)c2c1cnn2-c1ccc(F)cc1`: the “% Inhibition” value is on record as 20% and the Z score was -2.53.

For the molecule `CC(=O)c1cccc(NC(=O)N2CCC3(CCC3)C2)c1`, the “% Inhibition” value was -6% and the Z score is recorded as 1.19.

For the molecule `Cc1cc(NC(=O)Cc2ccc(-c3ccccc3)cc2)n(-c2nc3c(c(=O)[nH]2)CCC3)n1`, the “% Inhibition” value is given as -4% and the Z score is recorded as 0.86.

Take `Cc1cc(OC[C@@H](O)CNC(C)(C)CC(C)(C)C)cc(C)c1Cl`: the “% Inhibition” value is on record as 51% and the Z score is listed as -6.83.

`COc1ccc(Cl)cc1-c1c(N2CCCC2)cn[nH]c1=O`: the “% Inhibition” value is recorded as 1% and the Z score was determined as -0.09.

For the molecule `COc1ccc(C)c2sc(N(Cc3cccnc3)C(=O)c3ccn(C)n3)nc12`, the “% Inhibition” value was found to be -12% and the Z score amounted to 2.

Take `CCOc1ccc(S(=O)(=O)N[C@H]2CC[C@@H](CC(=O)O)C2)c(C)c1`: the “% Inhibition” value is -1% and the Z score is 0.16.

Turning to `Nc1ncnc(NCCc2ccccc2)n1`, the “% Inhibition” value was 2% and the Z score came to -0.24.

In the case of `Cc1cccc2c(-c3cccc(C(N)=O)n3)c[nH]c12`, the “% Inhibition” value is reported as -6% and the Z score is given as 1.19.

For the molecule `CCc1ccc(-c2cc3n(n2)C[C@@](C)(C(=O)NC2CCCCCC2)N(c2ccc(F)cc2)C3=O)cc1`, the “% Inhibition” value is listed as 0% and the Z score was 0.02.

Regarding `CC(C)CC[C@@H](CCNC1CCN(C)CC1)c1ccc(Cl)cc1`, the “% Inhibition” value came out at 63% and the Z score is given as -7.69.

For `CCn1cc(-c2nc(-c3ccccc3)no2)c(=O)c2cc(F)c(N3CCCCC3)cc21`, the “% Inhibition” value is recorded as -9% and the Z score is 1.55.

For the molecule `C#CCNC(=O)c1ccc(N[C@@H](C)COC)nc1`, the “% Inhibition” value amounted to -9% and the Z score is reported as 1.46.

The term % Inhibition denotes the change of the read-out against control, counted positive when it falls.
